Here are results for nine molecules from PubChem BioAssay (Tox21).

Each structure is given as a SMILES string. “And” between values parts separate entries of the source, which are not always exact repeats. Equal values may be shown once. Records with an inconclusive call do not appear. The source holds several records for some structures; these can differ, active in one and inactive in another. The source made the active and inactive calls. Unless noted, the call rests on the fitted dose curve; in most records, active means well fitted curve in the direction sought with a large enough effect in the repeat runs; inconclusive means weak or mixed curves; inactive means no such curve, though single readings can be large; an effect the other way counts as inactive or inconclusive.

Assay [1] has as its target Estrogen receptor beta (Homo sapiens) (UniProt Q92731). Put plainly: qHTS assay to identify small molecule agonists of the estrogen receptor beta (ER-beta) signaling pathway (AID 1259377; active means well fitted activation curve with a large enough effect in the signal ratio in the repeat runs, not every such curve was filed as active; the % refers to the signal ratio; further: potency means the concentration at half of the fitted maximal effect). The method, boiled down: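 Reporter cells (HEK293T, ER-beta-UAS-bla) receive compounds or DMSO after a 6 hr pre-incubation. They then incubate 16 hr at 37C/5% CO2, and fluorescence from LiveBLAzer B/G substrate is measured after 2 hours at room temperature.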

For assay [2] the target is unchanged. The assay is described as follows: qHTS assay to identify small molecule antagonists of the estrogen receptor beta (ER-beta) signaling pathway (AID 1259378; active means well fitted inhibition curve with a large enough effect in the signal ratio in the repeat runs, not every such curve was filed as active; the % refers to the signal ratio). The procedure, abridged:
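ER-beta-UAS-bla HEK293T cells in 2% charcoal-stripped FBS medium treated with compound plus 1nM final 17-beta-estradiol for 16 hr at 37C. Beta-lactamase reporter read by FRET substrate fluorescence after 2 hours at room temperature.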
(In general: Quantitative high-throughput screening tests each substance at several concentrations.)

The nature of assay [3]: qHTS assay to identify small molecule agonists of the estrogen receptor beta (ER-beta) signaling pathway - cell viability counter screen (AID 1259380). Further: nearly all actives have a fitted effect of over 30% in size. Further: potency means the concentration at half of the fitted maximal effect. The method, boiled down:
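Measured: luminescence from CellTiter-Glo after 30 min at room temperature, added to wells already read for the LiveBLAzer FRET reporter (2 hr substrate); ER-beta-UAS-bla HEK293T cells had 16 hr compound treatment at 37C, 5% CO2.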

The nature of assay [4]: qHTS assay to identify small molecule antagonists of the estrogen receptor beta (ER-beta) signaling pathway - cell viability counter screen (AID 1259382). Further: nearly all actives have a fitted effect of over 55% in size. Further: potency means the concentration at half of the fitted maximal effect. The procedure, abridged:
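Readout: luminescence, CellTiter-Glo, same wells as bla assay. System: ER-beta-UAS-bla GripTite HEK293T, 2% charcoal-stripped FBS. Exposure: compounds plus 1nM 17-beta-estradiol, 16 hr, 37C.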

For assay [5], the target named is Estrogen receptor (Homo sapiens) (UniProt P03372). Put plainly: qHTS assay to identify small molecule agonists of the estrogen receptor alpha (ER-alpha) signaling pathway in the presence of an antagonist (AID 1259383; calls by dose curve; further: nearly all actives have a fitted effect of over 15% in size; further: potency means the concentration at half of the fitted maximal effect; on activation: top concentration of the series differs between compounds). The method, boiled down: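 Quantitative HTS confirmation: compounds titrated at 15 concentrations onto estrogen-deprived VM7Luc4E2 cells carrying a four-ERE luciferase construct, with ICI-182,780 present at 10.0nM final. Signal is luminescence after 22hr exposure.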
Chain of Estrogen receptor (Homo sapiens) (P03372 whole entry, looked up): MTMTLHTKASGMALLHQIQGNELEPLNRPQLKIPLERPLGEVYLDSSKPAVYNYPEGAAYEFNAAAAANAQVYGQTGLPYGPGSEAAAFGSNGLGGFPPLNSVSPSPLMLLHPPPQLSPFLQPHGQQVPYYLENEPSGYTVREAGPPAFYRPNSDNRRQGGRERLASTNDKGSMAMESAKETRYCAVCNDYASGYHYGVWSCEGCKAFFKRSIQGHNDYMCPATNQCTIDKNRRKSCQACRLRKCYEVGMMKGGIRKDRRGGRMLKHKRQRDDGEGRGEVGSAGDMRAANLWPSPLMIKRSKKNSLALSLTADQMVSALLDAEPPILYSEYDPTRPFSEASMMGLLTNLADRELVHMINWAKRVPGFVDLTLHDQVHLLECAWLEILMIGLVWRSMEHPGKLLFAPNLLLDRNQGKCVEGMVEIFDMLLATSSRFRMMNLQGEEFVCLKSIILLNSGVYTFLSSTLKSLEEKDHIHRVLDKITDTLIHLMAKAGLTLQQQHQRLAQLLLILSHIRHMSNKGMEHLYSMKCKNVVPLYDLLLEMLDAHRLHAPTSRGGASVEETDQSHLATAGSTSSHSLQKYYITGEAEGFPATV

Assay [6] can be described thus: qHTS assay to identify small molecule agonists or antagonists of the thyroid stimulating hormone receptor (TSHR) signaling pathway - wild type cell line counter screen (AID 1259384; calls by dose curve). The procedure, abridged: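 Wild-type Hek293 cells, 800/well, 18 h at 37C, then compound with Ro20-1724 for 30 min RT. cAMP by HTRF (cAMP-d2/anti-cAMP cryptate), 1 h RT, fluorescence read. 15 concentrations, triplicates.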

Assay [7] deals with Thyrotropin receptor (Homo sapiens) (UniProt P16473). The assay is described as follows: qHTS assay to identify small molecule antagonists of the thyroid stimulating hormone receptor (TSHR) signaling pathway (AID 1259385; calls by dose curve; further: nearly all actives have a fitted effect of over 20% in size). The procedure, abridged:
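TSHR-HEK293 cells (800/well) plated 18 h, then compounds with Ro20-1724 and TSH at 1.5 ng/mL final, 30 min at room temperature. cAMP quantified by HTRF (cAMP-d2/anti-cAMP-cryptate, 1 h); 15 concentrations in triplicate.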

Assay [8] concerns the target Progesterone receptor (Homo sapiens) (UniProt P06401). The assay is described as follows: qHTS assay to identify small molecule agonists of the progesterone receptor (PR) signaling pathway (AID 1346784; calls by dose curve; further: nearly all actives have a fitted effect of over 30% in size; further: potency means the concentration at half of the fitted maximal effect). The procedure, abridged: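 Reporter assay, GripTite PR-UAS-bla HEK 293T cells: 16 hr exposure to DMSO-dissolved compounds at 37C, 5% CO2, in steroid-depleted (2% charcoal-stripped FBS) medium; beta-lactamase measured by FRET fluorescence.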

The target is the same in assay [9]. Put plainly: qHTS assay to identify small molecule antagonists of the progesterone receptor (PR) signaling pathway (AID 1346795; active means well fitted inhibition curve with a large enough effect in the signal ratio in the repeat runs, not every such curve was filed as active; the % refers to the signal ratio; further: potency means the concentration at half of the fitted maximal effect). The procedure, abridged:
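Stimulus R5020 at 1 nM final; cells HEK293T PR-UAS-bla; medium with 2% charcoal-stripped FBS; compound exposure 16 hr at 37C, 5% CO2; detection by FRET beta-lactamase substrate, 2 hr, room temperature.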

Assay [10] can be described thus: qHTS assay to identify small molecule antagonists of the progesterone receptor (PR) signaling pathway - cell viability counter screen (AID 1346798). Further: nearly all actives have a fitted effect of over 50% in size. Further: potency means the concentration at half of the fitted maximal effect. The procedure, abridged: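 In the same plates used for the beta-lactamase readout, cell viability of compound- and R5020-treated PR-UAS-bla HEK293T cells (16 hr, 37C) was assessed by CellTiter-Glo luminescence.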
Assay [11] in a line: qHTS assay to identify small molecule agonists of the TGF-beta/Smad signaling pathway - cell viability counter screen (AID 1346829). Further: nearly all actives have a fitted effect of over 45% in size. Further: potency means the concentration at half of the fitted maximal effect. The method, boiled down: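 Compound-treated SBE-bla HEK 293T cells (5 hr, 37 C) were assessed for viability with CellTiter-Glo in parallel with the reporter read.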
Assay [12] in a line: qHTS assay to identify small molecule agonists of the TGF-beta/Smad signaling pathway (AID 1346859; active means well fitted activation curve with a large enough effect in the signal ratio in the repeat runs, not every such curve was filed as active; the % refers to the signal ratio; further: series mostly up to about 77 µM). The method, boiled down: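 Screening used HEK 293T SBE-bla cells at 4,000/well. Test agents: 5 hr, 37 C. Detection: FRET substrate, 2 hr RT, then excitation 405 nm with emissions at 460 and 530 nm.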
Assay [13] deals with Thyrotropin-releasing hormone receptor (Homo sapiens) (UniProt P34981). The assay is described as follows: qHTS assay to identify small molecule antagonists of the thyrotropin-releasing hormone receptor (TRHR) signaling pathway (AID 1346877; active means well fitted inhibition curve with a large enough effect in the repeat runs, not every such curve was filed as active; further: series mostly up to about 51 µM). The procedure, abridged: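 Overnight-plated (18 h, 37 °C) HEK293 cells expressing TRHR were dye-loaded 2 h, treated with compound, then stimulated with TRH at 1 nM final. Fluorescence intensity was captured every second for 3 min.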
Chain of Thyrotropin-releasing hormone receptor (Homo sapiens) (P34981 whole entry, looked up): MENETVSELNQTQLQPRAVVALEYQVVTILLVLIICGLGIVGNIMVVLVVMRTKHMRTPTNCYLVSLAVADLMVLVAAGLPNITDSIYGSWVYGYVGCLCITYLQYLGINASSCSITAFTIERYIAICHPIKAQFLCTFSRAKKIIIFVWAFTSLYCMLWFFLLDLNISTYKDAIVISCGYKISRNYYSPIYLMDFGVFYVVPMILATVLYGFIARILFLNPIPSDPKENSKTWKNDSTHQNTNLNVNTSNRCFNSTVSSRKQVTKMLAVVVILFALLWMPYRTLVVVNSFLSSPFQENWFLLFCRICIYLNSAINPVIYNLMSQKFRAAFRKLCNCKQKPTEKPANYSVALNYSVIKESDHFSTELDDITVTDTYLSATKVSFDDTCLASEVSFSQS

The target is the same in assay [14]. The assay is described as follows: qHTS assay to identify small molecule agonists of the thyrotropin-releasing hormone receptor (TRHR) signaling pathway (AID 1346891; calls by dose curve; further: series mostly up to about 58 µM). The procedure, abridged:
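Readout was intracellular calcium fluorescence in TRHR-Hek293 cells. Cells were incubated 18 h, dye-loaded 2 h at 37 °C, and treated with compound in agonist mode.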

Assay [15] can be described thus: Human pregnane X receptor (PXR) small molecule agonists, qHTS cell viability counter screen (AID 1346977). Further: nearly all actives have a fitted effect of over 50% in size. Further: potency means the concentration at half of the fitted maximal effect. The method, boiled down:
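In each well, the PXR reporter HepG2 line was checked for viability: CellTiter-Fluor reagent added 23hr post-dosing, fluorescence read after 1hr incubation at 37C.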

Assay [16] in a line: qHTS assay to identify small molecule agonists of the estrogen receptor alpha (ER-alpha) signaling pathway in the presence of an antagonist - cell viability counter screen (AID 1259386).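 Further: series mostly up to about 92 µM; cells exposed to compounds for 22 h at 37 °C before the viability read; nearly all actives have a fitted effect of over 30% in size.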 The procedure, abridged:
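The test measures whether compounds kill ER-alpha reporter cells (VM7Luc4E2) under antagonist co-treatment (ICI-182,780, 10.0nM). Fluorescence from CellTiter-Fluor is read after a 22hr exposure.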

The nature of assay [17]: qHTS assay to identify small molecule agonists of the progesterone receptor (PR) signaling pathway - cell viability counter screen (AID 1346799; calls by dose curve; further: nearly all actives have a fitted effect of over 45% in size; further: potency means the concentration at half of the fitted maximal effect). The procedure, abridged: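 Multiplexed viability read: CellTiter-Glo luminescence, 30 min RT, following LiveBLAzer FRET measurement on PR-UAS-bla HEK293T cells exposed to compounds 16 hr.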
The nature of assay [18]: qHTS assay to identify small molecule antagonists of the TGF-beta/Smad signaling pathway - cell viability counter screen (AID 1346824). Further: nearly all actives have a fitted effect of over 50% in size. The procedure, abridged:
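SBE-bla HEK 293T cells, incubated overnight, then compound plus 0.25 ng/mL TGF-beta1 (stock added) for 5 hr at 37 C. Viability was read in the same wells by CellTiter-Glo luminescence after 30 min at room temperature.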

In assay [19] the target is Androgen receptor (Homo sapiens) (UniProt P10275). The assay is described as follows: qHTS assay to identify small molecule agonists of the androgen receptor (AR) signaling pathway in the presence of an antagonist (AID 1259381; calls by dose curve; further: nearly all actives have a fitted effect of over 15% in size). The method, boiled down: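 Luminescent ONE-Glo read, 30min at room temperature, follows 16hr compound exposure (15 concentrations) of MDA-kb2 cells at 37C, 0% CO2, with nilutamide added at 3.0uM final.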
Chain of Androgen receptor (Homo sapiens) (P10275 whole entry, looked up): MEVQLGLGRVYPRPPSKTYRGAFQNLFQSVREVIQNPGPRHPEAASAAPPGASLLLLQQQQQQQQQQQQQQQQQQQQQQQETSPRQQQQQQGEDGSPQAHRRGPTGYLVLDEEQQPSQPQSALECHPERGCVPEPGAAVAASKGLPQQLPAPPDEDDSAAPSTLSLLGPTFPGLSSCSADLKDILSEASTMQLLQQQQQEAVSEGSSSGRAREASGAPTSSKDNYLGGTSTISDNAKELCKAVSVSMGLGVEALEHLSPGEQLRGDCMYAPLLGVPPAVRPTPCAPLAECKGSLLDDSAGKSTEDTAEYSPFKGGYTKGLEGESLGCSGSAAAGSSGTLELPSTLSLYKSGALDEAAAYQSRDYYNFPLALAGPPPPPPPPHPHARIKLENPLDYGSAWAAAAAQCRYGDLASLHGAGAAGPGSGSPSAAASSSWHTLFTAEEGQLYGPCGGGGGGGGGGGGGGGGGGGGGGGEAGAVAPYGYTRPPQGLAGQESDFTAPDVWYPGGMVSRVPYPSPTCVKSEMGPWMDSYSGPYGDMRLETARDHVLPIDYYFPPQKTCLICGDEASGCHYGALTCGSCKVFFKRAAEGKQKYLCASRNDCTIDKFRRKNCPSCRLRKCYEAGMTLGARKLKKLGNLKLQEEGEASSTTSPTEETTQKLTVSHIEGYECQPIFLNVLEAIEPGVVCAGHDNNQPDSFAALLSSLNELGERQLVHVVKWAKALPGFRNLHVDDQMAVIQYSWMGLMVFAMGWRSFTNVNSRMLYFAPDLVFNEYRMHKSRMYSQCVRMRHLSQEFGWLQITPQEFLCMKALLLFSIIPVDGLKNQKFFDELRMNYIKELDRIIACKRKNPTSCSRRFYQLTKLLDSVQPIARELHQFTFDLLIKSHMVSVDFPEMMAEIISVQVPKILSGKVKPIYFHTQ

Assay [20] can be described thus: qHTS assay to identify small molecule agonists of the androgen receptor (AR) signaling pathway in the presence of an antagonist - cell viability counter screen (AID 1259379). Further: nearly all actives have a fitted effect of over 25% in size. Further: potency means the concentration at half of the fitted maximal effect. The method, boiled down:
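MDA-kb2 viability measured by CellTiter-Fluor fluorescence in the same wells as the luciferase signal; nilutamide 3.0uM final; 15-point compound titration; 16 hr at 37C.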

Chain of Thyrotropin receptor (Homo sapiens) (P16473 whole entry, looked up): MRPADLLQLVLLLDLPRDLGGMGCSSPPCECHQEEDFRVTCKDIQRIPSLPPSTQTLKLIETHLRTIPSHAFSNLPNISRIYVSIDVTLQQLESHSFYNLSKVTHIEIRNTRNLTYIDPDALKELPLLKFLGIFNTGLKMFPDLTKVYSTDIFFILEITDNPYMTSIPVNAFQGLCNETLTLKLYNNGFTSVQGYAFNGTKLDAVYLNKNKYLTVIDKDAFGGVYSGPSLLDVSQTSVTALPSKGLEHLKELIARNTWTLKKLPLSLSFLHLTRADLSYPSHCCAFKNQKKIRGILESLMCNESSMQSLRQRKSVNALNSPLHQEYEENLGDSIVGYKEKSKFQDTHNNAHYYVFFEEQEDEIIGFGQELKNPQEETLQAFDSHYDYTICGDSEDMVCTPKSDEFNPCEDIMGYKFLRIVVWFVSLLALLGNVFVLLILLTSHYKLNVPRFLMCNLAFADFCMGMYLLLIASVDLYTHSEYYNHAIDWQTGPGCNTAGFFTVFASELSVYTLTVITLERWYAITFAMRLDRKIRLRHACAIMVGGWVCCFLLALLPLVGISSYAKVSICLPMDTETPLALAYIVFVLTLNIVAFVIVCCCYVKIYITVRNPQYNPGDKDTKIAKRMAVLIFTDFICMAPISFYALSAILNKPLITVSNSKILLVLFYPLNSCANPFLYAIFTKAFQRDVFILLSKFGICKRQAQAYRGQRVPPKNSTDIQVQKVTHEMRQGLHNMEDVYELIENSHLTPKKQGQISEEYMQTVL
Chain of Estrogen receptor beta (Homo sapiens) (Q92731 whole entry, looked up): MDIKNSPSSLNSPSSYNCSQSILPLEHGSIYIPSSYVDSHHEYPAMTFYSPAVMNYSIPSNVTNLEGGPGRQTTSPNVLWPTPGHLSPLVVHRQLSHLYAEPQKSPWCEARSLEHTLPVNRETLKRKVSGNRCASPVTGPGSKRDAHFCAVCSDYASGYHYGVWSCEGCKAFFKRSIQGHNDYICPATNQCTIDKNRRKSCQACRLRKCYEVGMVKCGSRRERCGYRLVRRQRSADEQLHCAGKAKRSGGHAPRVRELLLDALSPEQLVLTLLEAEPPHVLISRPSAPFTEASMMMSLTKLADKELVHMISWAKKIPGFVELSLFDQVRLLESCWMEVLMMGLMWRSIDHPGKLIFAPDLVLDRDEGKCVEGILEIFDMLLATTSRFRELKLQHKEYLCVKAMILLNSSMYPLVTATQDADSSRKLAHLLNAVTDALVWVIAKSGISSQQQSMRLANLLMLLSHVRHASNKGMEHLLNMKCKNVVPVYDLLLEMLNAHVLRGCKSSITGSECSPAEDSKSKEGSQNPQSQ
Chain of Progesterone receptor (Homo sapiens) (P06401 whole entry, looked up): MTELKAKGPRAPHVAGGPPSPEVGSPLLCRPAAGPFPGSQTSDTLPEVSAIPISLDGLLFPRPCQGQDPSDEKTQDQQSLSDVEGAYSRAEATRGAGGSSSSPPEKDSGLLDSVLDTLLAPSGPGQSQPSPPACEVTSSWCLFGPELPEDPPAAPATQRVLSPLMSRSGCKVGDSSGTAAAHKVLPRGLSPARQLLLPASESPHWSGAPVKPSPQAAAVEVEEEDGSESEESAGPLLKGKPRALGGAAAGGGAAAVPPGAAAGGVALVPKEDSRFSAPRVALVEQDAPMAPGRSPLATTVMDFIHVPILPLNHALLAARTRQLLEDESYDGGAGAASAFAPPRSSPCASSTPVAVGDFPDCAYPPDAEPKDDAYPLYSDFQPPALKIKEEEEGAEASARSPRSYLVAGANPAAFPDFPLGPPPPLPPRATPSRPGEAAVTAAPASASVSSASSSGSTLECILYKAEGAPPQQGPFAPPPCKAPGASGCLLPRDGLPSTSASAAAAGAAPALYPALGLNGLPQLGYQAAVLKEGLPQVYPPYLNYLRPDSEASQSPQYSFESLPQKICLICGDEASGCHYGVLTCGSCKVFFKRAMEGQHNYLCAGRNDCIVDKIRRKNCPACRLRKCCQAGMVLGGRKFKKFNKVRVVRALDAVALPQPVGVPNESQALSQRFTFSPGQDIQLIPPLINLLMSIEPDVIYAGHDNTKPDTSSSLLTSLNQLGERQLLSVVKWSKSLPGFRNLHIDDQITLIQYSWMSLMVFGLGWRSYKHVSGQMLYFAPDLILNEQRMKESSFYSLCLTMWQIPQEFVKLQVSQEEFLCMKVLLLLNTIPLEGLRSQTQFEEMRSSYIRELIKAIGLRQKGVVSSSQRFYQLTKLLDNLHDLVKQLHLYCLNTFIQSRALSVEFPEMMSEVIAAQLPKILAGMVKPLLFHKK

For the molecule `CC(C)C(=O)OCC(C)(C)C(OC(=O)C(C)C)C(C)C` (stereo not drawn), the Potency result was “inactive and 27.3 µM (active)” in assay [1]; “inactive and 27.3 µM (active)” in assay [5]. In addition, the Potency result in [2], in assay [3], in [4], in assay [8], in assay [9] and in assay [10] was “inactive” in each case. Further, the Potency entry in assay [11], in assay [13], in assay [14] and in assay [15] was “inactive” in each case. Further, the result in assay [6], in assay [7] and in [12] was inactive.

As for `C=CCN(CC=C)C(=O)C(Cl)Cl`, the Potency result in assay [1], in assay [2], in assay [3], in assay [4], in assay [16] and in assay [8] was “inactive” throughout. For the same molecule, the Potency entry in assay [9], in assay [10], in assay [17], in assay [11], in assay [13] and in assay [14] was “inactive” throughout. The Potency entry in assay [15] was “inactive”. Moreover, the result in assay [6], in assay [7] and in assay [12] was inactive.

As for `C[C@]12CCC(=O)C[C@@H]1CC[C@@H]1[C@@H]2CC[C@]2(C)[C@@H](O)CC[C@@H]12`, the Potency is 853 nM (active) and 546 nM (active) in [1]; 13.5 µM (active) and 12.2 µM (active) in assay [3]; 3.03 µM (active) and 1.94 µM (active) in [8]; 48 µM (active) in assay [17]. For the same molecule, the Potency result in [18], in assay [11] and in assay [15] was “inactive” in each case. Besides, the call in assay [12] was inactive.

On to `Cc1cc(Cl)ccc1OCCCC(=O)O`, for which the Potency entry in assay [1], in assay [3], in [19], in assay [16], in [8] and in assay [9] was “inactive” in each case. Besides, the Potency result in assay [10], in assay [11], in assay [13], in assay [14] and in assay [15] was “inactive” each time. Also, the molecule was called inactive in [6] and in assay [7].

As for `CC(O)CCO` (stereo not drawn), the Potency result in assay [1], in assay [2], in assay [3], in assay [4], in assay [16] and in assay [8] was “inactive” each time. For the same molecule, the Potency result in assay [9], in assay [10], in [17], in assay [11], in [13] and in assay [14] was “inactive” in each case. The Potency entry in assay [15] was “inactive”. Also, the outcome in assay [6], in [7] and in [12] was inactive.

`Oc1cc(Cl)ccc1Oc1ccc(Cl)cc1Cl`: the Potency entry in assay [1] was “inactive”. Further, the Potency in assay [20] is 27.9 µM (active); in assay [3] it was 39.5 µM (active); in assay [4], 41.8 µM (active); in assay [9] it was 13.3 µM (active); in assay [10] it was 31.4 µM (active); in [17], 31.4 µM (active) and inactive. Besides, the Potency in [11] was 39.8 µM (active) and inactive; in [15], 31.4 µM (active) and 29.8 µM (active).

For the molecule `C=CC(=O)OCCO`, the Potency entry in assay [1], in assay [2], in [3], in assay [4], in assay [16] and in assay [8] was “inactive” in each case. For the same molecule, the Potency entry in assay [9], in assay [10], in assay [18], in [11], in assay [13] and in assay [14] was “inactive” in each case. Further, the Potency result in assay [15] was “inactive”. Also, the molecule was classed as inactive in [6] and in [7].

`O=C(CCl)c1ccccc1`: the Potency entry in assay [2], in assay [20], in assay [3], in assay [16], in [8] and in assay [9] was “inactive” each time. In addition, the Potency result in assay [10], in [17], in assay [11] and in assay [15] was “inactive” each time. For the same molecule, the call in assay [6] and in [7] was inactive.

Take `CCCCNC(=O)n1c(NC(=O)OC)nc2ccccc21`: the Potency result in assay [2], in [20], in [3], in assay [19], in assay [5] and in [16] was “inactive” each time. The Potency result in assay [8], in assay [18], in assay [11], in assay [13], in assay [14] and in assay [15] was “inactive” in each case. For the same molecule, the outcome in assay [6] and in [7] was inactive.
